Source: PubChem BioAssay (NCATS)

Experiments:
[1] = qHTS profiling of the MIPE4 collection as inhibitors of Plasmodium falciparum (3D7) proliferation (AID 743344);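 note: scaled between DMSO vehicle wells and 0.29 µM artemisinin as full inhibition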; conditions: P. falciparum 3D7 in erythrocytes, SYBR Green DNA fluorescence, 72 h; at 28.5 µM unless noted
Outline: (§1)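 Erythrocytes infected with P. falciparum (0.3% parasitemia, 2.5% hematocrit) incubated with compounds 72 h at 37 C, 5% CO2. Lysis with saponin/Triton buffer containing SYBR Green I, overnight at room temperature in the dark; DNA fluorescence (485/535 nm) normalised to 0.29 uM artemisinin and DMSO.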

[2] = qHTS profiling of the MIPE4 collection as inhibitors of Plasmodium falciparum (DD2) proliferation (AID 743345); conditions: P. falciparum Dd2 in erythrocytes, SYBR Green DNA, 72 h; at 28.5 µM unless noted
Outline: as §1

[3] = qHTS profiling of the MIPE4 collection as inhibitors of Plasmodium falciparum (DD2) proliferation (Rep 2) (AID 743346); conditions: P. falciparum Dd2 in erythrocytes, SYBR Green DNA, 72 h; at 28.5 µM unless noted
Outline: as §1

[4] = qHTS profiling of the MIPE4 collection as inhibitors of Plasmodium falciparum (HB3) proliferation (AID 743347);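 note: plate controls were DMSO vehicle wells for no effect and artemisinin wells for full effect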; conditions: P. falciparum HB3 in erythrocytes, SYBR Green DNA, 72 h; at 28.5 µM unless noted
Outline: as §1

[5] = High-throughput drug toxicity screening in the BPDCN cell line Gen2.2 (AID 1224824); conditions: Gen2.2 BPDCN cells; at 45.8 µM (top of the series) unless noted;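 note: cells exposed to compounds for 48 h before reading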
Outline: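 Gen2.2 cells (500/well) in phenol red-free RPMI with 10% FBS were exposed to compounds for 48 h at 37 °C, 5% CO2. Viability was read by CellTiter-Glo luminescence and normalized to DMSO (100%) and 9.2 uM bortezomib (0%).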

Row | SMILES | parasite growth, % of DMSO control [1] | parasite growth remaining, % of DMSO control (lower = more inhibition) [2] | parasite growth, % of control (lower = inhibition) [3] | growth, % of control [4] | cell viability, % of control (lower = more cytotoxic) [5]
1 | OCCNC1CCCc2c1[nH]c1ccc(-c3ccccc3)cc21 (stereo not given) | 7.39% | 15.7% | 13.3% | 3.72% | 1.69%
2 | COc1ccc2c(c1OC)C(=O)OC2[C@H]1c2c(cc3c(c2OC)OCO3)CCN1C (stereo not given in full) | 17.1% | 20.7% | 20.6% | 16.4% | 24.5%
3 | C=Cc1c(C)c2cc3nc(cc4[nH]c(cc5nc(cc1[nH]2)C(C)=C5CCC(=O)O)c(CCC(=O)OC)c4C)[C@@]1(C)C3=CC=C(C(=O)OC)[C@H]1C(=O)OC | 3.3% | 5.89% | 6.94% | 4.7% | 5.48%
4 | CCC(C=C[C@@H]1OC(=O)C=C[C@H]1C)=C[C@H](C)CC=CC(C)=C[C@@H](C)C(=O)[C@@H](C)[C@H](O)[C@@H](C)CC(C)=CC(=O)O | 402% [at 1.06 µM] | 97.4% [at 1.06 µM] | 106% [at 1.06 µM] | 577% [at 1.06 µM] | 5.63% [at 1.72 µM]
5 | Cc1ccc([N+](=O)[O-])cc1S(=O)(=O)N(C)N=Cc1cnc2ccc(Br)cn12 | 5.89% | 11.3% | 20.1% | 3.45% | 28.8%
6 | CCc1cc(C(C)=NOCc2ccc(C3CCCCC3)c(C(F)(F)F)c2)ccc1CN1CC(C(=O)O)C1 | 6.45% | 69.4% | 41.3% | 11.3% | 68%
7 | C[C@H]1C[C@H]2[C@@H]3CCC4=CC(=O)C=C[C@]4(C)[C@@H]3C(=O)C[C@]2(C)[C@@]1(O)C(=O)CO | 63% | 97.9% | 81.9% | 86.6% | 87.7%
8 | COc1ccc(Nc2nccc(NCCO)n2)cc1 | 67.2% | 94.8% | 83.3% | 87.1% | 195%
9 | CC(C)(C)[N+]([O-])=Cc1ccc(S(=O)(=O)O)cc1S(=O)(=O)O | 102% | 92.1% | 85.8% | 63% | 133%
10 | N#CC(=C(N)Sc1ccc(N)cc1)c1ccccc1C(F)(F)F | 24.4% | 69.5% | 33.9% | 7.78% | 7.44%
11 | N=c1ccn2c(n1)O[C@H]1[C@@H](O)[C@@H](CO)O[C@H]12 | 82.9% | 119% | 83.2% | 73.8% | 70.9%
